# Values without a mark were called inactive.
# Compound: C#CCNC(=O)CCSSCCC(=O)NCCc1ccc(C=O)c(C=O)c1
# Assay: lysine labeling ratio R10:1 (500 µM / 50 µM probe), SILAC-ABPP in living cells; higher = lower intrinsic lysine reactivity toward the probe, active = 2 or less
# Details: HeLa; probe concentrations 500 vs 50 µM
# Summary of the method: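 For each lysine, R is the median over forward and reverse replicates of the filtered median MS1 peptide ratio of high probe to low probe. The probe, an alkyne-tagged, disulfide-linked lysine probe, was given at 500 µM or 50 µM to living SILAC light and heavy HeLa cells in PBS at room temperature, with label swaps. Values are capped at 20.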
# Chain of UniProt Q15149 (Q15149 whole entry): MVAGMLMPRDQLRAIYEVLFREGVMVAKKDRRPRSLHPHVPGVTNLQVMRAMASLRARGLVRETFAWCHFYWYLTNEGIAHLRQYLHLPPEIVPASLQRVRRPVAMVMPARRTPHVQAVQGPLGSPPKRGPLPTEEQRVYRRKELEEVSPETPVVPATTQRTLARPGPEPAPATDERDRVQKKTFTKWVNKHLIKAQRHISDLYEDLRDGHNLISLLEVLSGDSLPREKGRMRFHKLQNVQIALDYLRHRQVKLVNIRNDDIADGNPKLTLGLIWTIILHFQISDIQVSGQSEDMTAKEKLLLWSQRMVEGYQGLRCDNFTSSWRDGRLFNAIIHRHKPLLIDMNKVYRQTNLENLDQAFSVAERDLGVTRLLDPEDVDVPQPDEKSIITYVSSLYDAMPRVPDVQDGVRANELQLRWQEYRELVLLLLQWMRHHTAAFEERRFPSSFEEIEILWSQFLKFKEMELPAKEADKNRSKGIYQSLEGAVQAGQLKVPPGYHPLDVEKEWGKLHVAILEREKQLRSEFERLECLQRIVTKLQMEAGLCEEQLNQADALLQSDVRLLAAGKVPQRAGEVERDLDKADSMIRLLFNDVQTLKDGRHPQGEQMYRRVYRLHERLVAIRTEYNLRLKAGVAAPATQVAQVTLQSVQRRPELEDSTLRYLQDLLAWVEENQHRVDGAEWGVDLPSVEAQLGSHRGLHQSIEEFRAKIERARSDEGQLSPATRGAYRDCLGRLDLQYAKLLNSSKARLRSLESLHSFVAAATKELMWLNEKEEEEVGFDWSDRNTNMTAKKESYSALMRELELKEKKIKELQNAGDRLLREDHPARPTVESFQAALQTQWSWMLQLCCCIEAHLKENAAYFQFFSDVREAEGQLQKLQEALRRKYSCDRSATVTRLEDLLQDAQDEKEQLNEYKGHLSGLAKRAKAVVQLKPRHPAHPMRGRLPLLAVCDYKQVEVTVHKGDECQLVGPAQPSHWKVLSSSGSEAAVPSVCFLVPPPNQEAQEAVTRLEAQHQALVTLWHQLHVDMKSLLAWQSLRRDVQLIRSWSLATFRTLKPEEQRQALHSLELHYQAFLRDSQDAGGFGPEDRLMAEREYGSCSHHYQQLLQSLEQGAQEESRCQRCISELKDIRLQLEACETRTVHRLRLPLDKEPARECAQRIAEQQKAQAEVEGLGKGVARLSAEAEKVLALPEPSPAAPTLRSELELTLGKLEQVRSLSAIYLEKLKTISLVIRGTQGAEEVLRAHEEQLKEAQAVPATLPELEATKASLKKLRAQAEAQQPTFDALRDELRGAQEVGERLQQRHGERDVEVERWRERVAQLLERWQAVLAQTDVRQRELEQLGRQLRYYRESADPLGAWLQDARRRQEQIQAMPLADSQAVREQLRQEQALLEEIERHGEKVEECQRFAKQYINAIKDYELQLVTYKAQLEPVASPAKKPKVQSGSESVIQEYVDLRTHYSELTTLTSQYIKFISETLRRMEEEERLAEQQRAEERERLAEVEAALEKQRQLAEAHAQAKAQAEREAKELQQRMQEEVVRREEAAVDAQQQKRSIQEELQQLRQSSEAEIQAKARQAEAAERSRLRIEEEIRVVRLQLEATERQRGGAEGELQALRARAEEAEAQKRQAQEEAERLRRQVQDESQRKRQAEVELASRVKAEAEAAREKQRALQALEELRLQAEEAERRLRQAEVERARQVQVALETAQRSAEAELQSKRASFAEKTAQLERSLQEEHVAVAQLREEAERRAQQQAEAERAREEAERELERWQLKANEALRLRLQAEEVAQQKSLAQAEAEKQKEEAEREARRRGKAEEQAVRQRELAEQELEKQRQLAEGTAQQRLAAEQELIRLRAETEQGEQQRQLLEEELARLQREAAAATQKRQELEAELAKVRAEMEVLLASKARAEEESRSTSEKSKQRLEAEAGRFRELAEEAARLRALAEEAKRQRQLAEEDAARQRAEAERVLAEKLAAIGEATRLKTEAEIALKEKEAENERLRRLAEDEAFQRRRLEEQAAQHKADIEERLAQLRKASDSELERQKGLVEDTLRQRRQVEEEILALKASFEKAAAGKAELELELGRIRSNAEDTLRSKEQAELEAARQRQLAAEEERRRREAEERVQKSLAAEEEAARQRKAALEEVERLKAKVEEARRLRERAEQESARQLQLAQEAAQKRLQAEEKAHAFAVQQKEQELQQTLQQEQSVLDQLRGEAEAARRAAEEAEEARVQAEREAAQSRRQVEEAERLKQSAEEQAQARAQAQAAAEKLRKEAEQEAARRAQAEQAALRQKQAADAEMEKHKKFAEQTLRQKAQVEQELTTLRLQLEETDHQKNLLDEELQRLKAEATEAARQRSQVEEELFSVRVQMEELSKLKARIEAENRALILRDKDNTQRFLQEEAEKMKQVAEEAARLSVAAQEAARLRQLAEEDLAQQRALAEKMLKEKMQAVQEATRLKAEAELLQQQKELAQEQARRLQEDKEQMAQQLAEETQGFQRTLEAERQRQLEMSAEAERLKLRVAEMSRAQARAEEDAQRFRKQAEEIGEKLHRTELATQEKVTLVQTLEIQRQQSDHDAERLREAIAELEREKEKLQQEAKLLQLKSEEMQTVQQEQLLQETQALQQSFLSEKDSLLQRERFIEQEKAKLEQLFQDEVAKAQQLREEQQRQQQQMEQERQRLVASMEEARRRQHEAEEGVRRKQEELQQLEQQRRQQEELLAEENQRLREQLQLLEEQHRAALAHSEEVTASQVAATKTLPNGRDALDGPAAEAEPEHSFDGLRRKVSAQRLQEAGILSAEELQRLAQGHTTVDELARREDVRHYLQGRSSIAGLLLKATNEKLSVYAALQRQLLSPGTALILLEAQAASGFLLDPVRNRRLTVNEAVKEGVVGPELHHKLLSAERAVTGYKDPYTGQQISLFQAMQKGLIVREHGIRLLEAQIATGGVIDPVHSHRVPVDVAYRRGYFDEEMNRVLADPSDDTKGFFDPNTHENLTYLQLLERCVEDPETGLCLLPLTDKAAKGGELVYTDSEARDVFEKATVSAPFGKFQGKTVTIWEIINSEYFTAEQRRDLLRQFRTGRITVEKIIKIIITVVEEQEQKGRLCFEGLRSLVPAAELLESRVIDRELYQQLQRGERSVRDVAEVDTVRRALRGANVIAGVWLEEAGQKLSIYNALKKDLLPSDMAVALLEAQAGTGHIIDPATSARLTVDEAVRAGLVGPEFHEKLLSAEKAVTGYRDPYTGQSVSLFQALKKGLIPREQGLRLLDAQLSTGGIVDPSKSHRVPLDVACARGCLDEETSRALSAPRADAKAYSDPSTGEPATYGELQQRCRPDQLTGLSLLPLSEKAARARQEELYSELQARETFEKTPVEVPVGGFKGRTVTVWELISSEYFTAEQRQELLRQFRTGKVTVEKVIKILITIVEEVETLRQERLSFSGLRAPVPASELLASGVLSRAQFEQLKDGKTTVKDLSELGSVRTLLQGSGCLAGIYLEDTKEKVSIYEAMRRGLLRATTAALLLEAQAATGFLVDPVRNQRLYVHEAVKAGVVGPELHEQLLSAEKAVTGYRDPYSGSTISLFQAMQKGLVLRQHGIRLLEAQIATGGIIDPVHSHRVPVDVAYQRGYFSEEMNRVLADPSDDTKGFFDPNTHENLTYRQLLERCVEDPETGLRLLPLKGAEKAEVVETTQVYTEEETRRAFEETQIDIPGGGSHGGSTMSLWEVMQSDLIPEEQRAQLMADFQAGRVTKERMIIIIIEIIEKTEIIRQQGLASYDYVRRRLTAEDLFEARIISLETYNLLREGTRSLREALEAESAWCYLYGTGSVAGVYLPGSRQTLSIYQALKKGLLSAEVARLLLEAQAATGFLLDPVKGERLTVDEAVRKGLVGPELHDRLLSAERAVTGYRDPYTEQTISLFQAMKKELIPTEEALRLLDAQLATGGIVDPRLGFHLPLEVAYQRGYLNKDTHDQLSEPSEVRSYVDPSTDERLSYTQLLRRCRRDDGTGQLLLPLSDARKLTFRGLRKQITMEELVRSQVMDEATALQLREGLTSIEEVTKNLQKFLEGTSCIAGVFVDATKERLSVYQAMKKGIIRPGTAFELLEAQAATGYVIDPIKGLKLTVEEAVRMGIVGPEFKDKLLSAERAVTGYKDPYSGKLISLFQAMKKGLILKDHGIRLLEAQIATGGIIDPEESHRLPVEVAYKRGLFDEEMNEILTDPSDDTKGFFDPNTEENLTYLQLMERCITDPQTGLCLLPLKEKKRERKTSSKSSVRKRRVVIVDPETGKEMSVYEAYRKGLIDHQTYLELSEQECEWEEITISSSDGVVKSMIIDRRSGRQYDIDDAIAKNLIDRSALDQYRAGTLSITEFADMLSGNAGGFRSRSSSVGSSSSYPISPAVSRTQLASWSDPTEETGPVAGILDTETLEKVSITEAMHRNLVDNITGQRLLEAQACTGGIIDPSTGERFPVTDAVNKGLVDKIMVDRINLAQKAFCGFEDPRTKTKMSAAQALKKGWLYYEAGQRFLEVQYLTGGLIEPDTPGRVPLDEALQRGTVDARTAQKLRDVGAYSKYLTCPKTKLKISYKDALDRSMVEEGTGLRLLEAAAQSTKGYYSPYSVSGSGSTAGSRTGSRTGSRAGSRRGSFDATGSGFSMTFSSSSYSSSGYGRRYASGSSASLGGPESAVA
# Chain of UniProt P67936 (P67936 whole entry): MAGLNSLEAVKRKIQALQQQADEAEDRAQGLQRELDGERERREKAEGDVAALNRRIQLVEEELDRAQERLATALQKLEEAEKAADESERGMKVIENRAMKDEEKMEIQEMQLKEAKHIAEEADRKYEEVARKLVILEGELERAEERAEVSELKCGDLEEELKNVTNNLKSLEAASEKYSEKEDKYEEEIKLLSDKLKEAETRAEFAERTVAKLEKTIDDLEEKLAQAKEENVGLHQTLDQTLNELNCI
# Chain of UniProt P30626 (P30626 whole entry): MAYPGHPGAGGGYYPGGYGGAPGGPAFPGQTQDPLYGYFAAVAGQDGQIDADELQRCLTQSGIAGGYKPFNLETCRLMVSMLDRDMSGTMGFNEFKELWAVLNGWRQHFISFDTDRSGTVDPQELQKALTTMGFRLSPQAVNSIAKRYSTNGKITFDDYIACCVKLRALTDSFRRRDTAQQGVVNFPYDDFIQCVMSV
row,Target,lysine labeling ratio R10:1
1,TFRC (lysine site: K128) (UniProt P02786),6.74
2,TF (lysine site: K135) (UniProt P02787),1.26 (active)
3,RPL28 (lysine site: K84) (UniProt P46779),2.27
4,UniProt P55072 (lysine site: K754),2.84
5,UniProt Q8WXI7 (lysine site: K13072),11.1
6,SLC25A5 (lysine site: K63) (UniProt P05141),3.19
7,VCL (lysine site: K316) (UniProt P18206),1.77 (active)
8,CSRP1 (lysine site: K112) (UniProt P21291),1.46 (active)
9,UniProt P62851 (lysine site: K114),2.69
10,UniProt P02533 (lysine site: K297),2.74
11,PNN (lysine site: K262) (UniProt Q9H307),1.08 (active)
12,TPM4 (lysine site: K44) (UniProt P67936),1.15 (active)
13,UniProt P62805 (lysine site: K92),7.01
14,TKT (lysine site: K310) (UniProt P29401),7.45
15,UniProt Q15149 (lysine site: K3384),4.26
16,TAGLN2 (lysine site: K40) (UniProt P37802),2.67
17,CD109 (lysine site: K127) (UniProt Q6YHK3),12
18,UniProt Q15149 (lysine site: K3476),1.8 (active)
19,GPRC5A (lysine site: K16) (UniProt Q8NFJ5),6.52
20,LDHA (lysine site: K155) (UniProt P00338),2.54
21,SRI (lysine site: K146) (UniProt P30626),4.33
22,WDR1 (lysine site: K569) (UniProt O75083),5.89
23,FLNB (lysine site: K1955) (UniProt O75369),1.23 (active)

# — the supplement of paper PMC11001985
